# NPSR antag = neuropeptide S receptor (human) antagonism, cAMP. Q6W5P4. CHO-NPSR cells, cAMP TR-FRET, antagonist mode. Potency, µM (highest dose often 38.3 µM), usual class: inhibitors. 1% of 220,000 active; also: nearly all actives have a fitted effect of over 50% in size
# Target sequence (Q6W5P4 whole entry, looked up): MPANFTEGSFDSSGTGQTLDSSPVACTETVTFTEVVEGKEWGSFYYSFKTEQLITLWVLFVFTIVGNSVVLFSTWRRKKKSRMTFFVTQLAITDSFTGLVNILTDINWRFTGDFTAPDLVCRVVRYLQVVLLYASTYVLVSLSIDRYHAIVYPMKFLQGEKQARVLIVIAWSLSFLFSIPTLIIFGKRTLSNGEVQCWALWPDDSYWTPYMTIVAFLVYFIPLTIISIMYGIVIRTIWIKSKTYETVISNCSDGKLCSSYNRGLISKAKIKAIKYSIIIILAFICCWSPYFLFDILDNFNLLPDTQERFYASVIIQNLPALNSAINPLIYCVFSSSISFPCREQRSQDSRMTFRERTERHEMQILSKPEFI
# HTT aggregate = reduces HttQ103-GFP aggregates in PC12 cells | Potency, µM (top dose mostly 46.1 µM), usual class: inhibitors | 1.1% of 220,000 active | PC12 HttQ103-GFP aggregates, Acumen cytometry, 40 h; also: nearly all actives have a fitted effect of over 60% in size
#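 Read-out: GFP aggregate count by laser scanning cytometer (488 nm excitation, 500-530 nm emission, 1–25 µm objects >6 SD above background). Cells: PC12, inducible HTTex1-Q103-GFP, 100 nM tebufenozide; compounds titrated.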
# ALOX12 inhib = inhibitors of human 12-lipoxygenase (ALOX12) | 0.12% of 150,000 active | Potency, µM (titrated, usually from 57.1 µM), most hits filed as inhibitors | purified 12-hLO, xylenol orange hydroperoxide absorbance | AID 1452 | P18054; also: nearly all actives have a fitted effect of over 55% in size
#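 Hydroperoxide output read as Fe(III)-xylenol orange absorbance, 573-to-405 nm ratio, after 30 min reaction with 40 uM arachidonic acid. Enzyme: 150 nM purified human 12hLO, 15 min compound preincubation; 25 mM Hepes pH 7.0, room temperature.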
# HTT cytoprotect = protects HTT-Q103 PC12 cells, measured by ATP; AID 1471; 0.14% of 230,000 active; PC12 HTT-Q103 induced, cytoprotection, ATP luminescence, 40 h; Potency, µM (doses to about 56.4 µM), most hits filed as activators; also: nearly all actives have a fitted effect of over 45% in size
#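 Cells were plated at 1500 per well in phenol red-free DMEM with 5% equine and 5% calf serum. Tebufenozide (100 nM final) and compounds were added, then ATPlite reagent, and luminescence was read.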
# IMPase inh = cell-permeable inhibitors of inositol monophosphatase (IMPase). inhibition (IP1 accumulation), % at 46.1 µM. CHO-M1 cells, IP1 accumulation, HTRF TR-FRET ratio. AID 901. 120,000 tested, under 10 active; active = well fitted curve in the direction sought with a large enough effect in the signal ratio, not every such curve was filed as active; inconclusive = small, poorly fitted or top-dose-only effect, or a change in a side signal; inactive = no such curve, though single readings can be large or run the other way; the % refers to the signal ratio;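 also: cells stimulated with carbachol in lithium chloride buffer; higher means more IMPase inhibition seen as more IP1 and lower FRET ratio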
# Target sequence (P97697 whole entry, looked up): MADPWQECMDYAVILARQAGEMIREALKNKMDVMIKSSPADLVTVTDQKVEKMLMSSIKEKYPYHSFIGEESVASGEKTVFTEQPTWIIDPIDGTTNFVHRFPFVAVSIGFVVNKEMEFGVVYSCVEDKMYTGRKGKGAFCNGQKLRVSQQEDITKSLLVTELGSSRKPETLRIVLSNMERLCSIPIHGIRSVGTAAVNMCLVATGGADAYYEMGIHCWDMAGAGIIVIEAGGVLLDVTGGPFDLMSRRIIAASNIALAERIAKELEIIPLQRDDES
#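 In this qHTS, compounds (final up to 46 uM) act on CHO-M1 cells that are then activated through the M1 receptor with carbachol, in pH 7.4 buffer containing 50 mM LiCl, for 30 min. IP1 accumulation is quantified by the IP-One immunoassay.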
# PNC inhibitor = inhibitors of perinucleolar compartment assembly; PC3M PTB-GFP, PNC prevalence imaging, 16 h; hits give low values; activity change (PNC), negative = inhibition, % at 10 µM; 3.1% of 140,000 active; AID 2417;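 active = readout at or below -70, meaning at least 70% loss of cells showing the perinucleolar compartment, a nuclear body marking cancer cells; inconclusive = readout between -30 and a set limit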
#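 Read-out is percentage of cells bearing a perinucleolar compartment, from automated 20x imaging of fixed, Hoechst-stained PC3M PTB-GFP cells. Cells were seeded 4 h, then exposed 16 h to compound (23 nl of library stock) in duplicate plates.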
# Numbers stand for hits; - = inactive; ? = inconclusive; . = no result shown; ! = a repeat was not active; [ ] = remark or other dose. Most compounds without a hit are left out; they make up all but 3.3% or so of the library. Unless noted, calls follow the shape of the dose curve; as a rule, active = well fitted curve in the direction sought with a large enough effect; inconclusive = small, poorly fitted or top-dose-only effect, or another doubt; inactive = no such curve, though single readings can be large; an effect the other way counts as inactive or inconclusive.
SMILES,NPSR antag,HTT aggregate,ALOX12 inhib,HTT cytoprotect,IMPase inh,PNC inhibitor
O=C1N/C(=N\N=C\c2cccs2)SC1Cc1cccc(Cl)c1Cl (stereo not drawn),-,11.2µM,-,?,-,-
CC#CCN1c2ccccc2[C@]23C[C@@H](C(=O)OC)N(S(=O)(=O)CCCC)C2=NC(C(=O)OC)=C(C(=O)OC)[C@H]13,.,.,-[11.4 µM],-[10 µM],.,.
CCCCN(CC)S(=O)(=O)c1ccc(C(=O)Nc2nnc(CSC)o2)cc1,-,10µM,-,-,-,-
NC(=O)c1sc2nc(N3CCOCC3)c3c(c2c1N)CCCC3,-,-[9.22 µM],-,-,?,-
Cc1ccc(-c2nnn(CC(=O)N(CC(=O)NCc3ccccc3)c3cccc(C)c3C)n2)o1,?,-,-,-[10 µM],-[1.84 µM],?
CN1C(=O)C2C(c3ccc(N(C)C)cc3)NN(Cc3ccccc3)C2C1=O (stereo not drawn),-,-,.,-,.,.
Cc1nc(NCc2ccccc2)c2nc(-c3ccccc3)n(CCN3CCCC3)c2n1,.,.,-,-,.,.
Cn1c(SCC(=O)NCc2ccco2)nnc1-c1ccccc1,-,-,-,-[1.9 µM],-,-
CC(C(O)c1ccc(O)cc1)N1CCC(Cc2ccccc2)CC1 (stereo not drawn),?,-,.,5µM!,.,.
CC1CC(=O)C(C2c3ccccc3CCN2C(=O)CCl)C(=O)C1 (stereo not drawn),-,-,-,.,.,-
O=C(c1ccc(S(=O)(=O)Cc2ccccc2F)c([N+](=O)[O-])c1)N1CCCC1,-,?,.,-,.,.
COc1ccc(OCC(=O)NNc2c3ccccc3nc3ccccc23)cc1,?,11.2µM,-,-[10 µM],-[1.84 µM],-
COC(=O)CNC(=O)C(NC(=O)OCc1ccccc1)C(C)C (stereo not drawn),-,-,.,-,.,.
COc1ccc(CCC(C)Nc2ccc(F)c(F)c2)cc1 (stereo not drawn),-,11µM,-,-[10 µM],.,-
O=C(CN1C(=O)c2ccccc2S1(=O)=O)NCc1ccccn1,-,-,-,-,-,-
Cc1nc(N)nc2ccccc12,.,.,-[11.4 µM],-[10 µM],.,.
CCC(C)(C)C1CCc2[nH]nc(C(=O)NN)c2C1 (stereo not drawn),-,-[9.22 µM],.,-[10 µM],.,.
Cc1nc(=O)cc(-c2ccccc2)n1-c1ccccc1,-,-,-,-[10 µM],-,-107.8
CCOC(=O)CCCCNCc1ccccc1,-,-,-,-[10 µM],-,-100
Cc1ccc(-c2nnc(SCC#N)n2N)cc1,-,-,-,-,-,-83
O=C(O)CCCCNCc1ccccc1,-,-,-,-,-,-
COC(=O)c1cc(OC)c(OC)cc1NC(=O)C1CCC(=O)N1S(=O)(=O)c1ccc(C)cc1 (stereo not drawn),-,3.2µM,-,-,-,-
O=[N+]([O-])c1ccc(Oc2ccc(-c3cnc4ccccc4n3)cc2[N+](=O)[O-])cc1,-,-,-,-[10 µM],-,-
C=C(C)COc1ccc2c(C)c(CC(=O)OC)c(=O)oc2c1C,-,11µM,-,-[10 µM],-,-
CCC(=O)Nc1ccc(S(=O)(=O)Nc2ccc(Cl)nn2)cc1,-,-,-,-[10 µM],.,-80
SMILES,NPSR antag,HTT aggregate,ALOX12 inhib,HTT cytoprotect,IMPase inh,PNC inhibitor
Clc1ccc(-c2nc(N3CCCCC3)nc3ccccc23)cc1,-,-,-,-[10 µM],-,-100
COC(=O)c1cccc(NC(=O)c2cnoc2C)c1,-,-,-,-[10 µM],-,-118.9
Cc1cccc2c(=O)c(C(=O)NCCCN3CCOCC3)c[nH]c12,-,-,-,-[10 µM],-,-100
CCN(CC)S(=O)(=O)c1cc(NC(=O)CSc2nc3c(cc2C#N)C(=O)CC(C)(C)C3)ccc1C,-,-,-,-[10 µM],.,-96
CCOC(=O)c1sc2nc(NC(=O)C(C)(C)C)sc2c1C,?,35µM,-,-,-,-
O=C(NNS(=O)(=O)c1ccccc1)C1CCN(S(=O)(=O)c2ccccc2)CC1,-,-,-,-,-,-
CCOC(=O)CSc1nnc(CSc2nc3ccccc3s2)n1C,-,-,-,-,-,-97
COc1ccc2c(CCNC(=O)c3ccco3)c[nH]c2c1,-,-,-,-,-,-114.3
Cc1nc(N2C(=O)C(=O)/C(=C(/O)c3ccccc3)C2c2ccco2)sc1C (stereo not drawn),-,-,-,-[0.074 µM],-,-
Cc1cc(C)c(O)c(-c2cc(C(=O)Nc3c(C)n(C)n(-c4ccccc4)c3=O)[nH]n2)c1,-,-[9.22 µM],.,-[10 µM],.,.
CCCCSCCCNC(=S)Nc1ccccc1C,-,22µM,.,-,.,.
COc1ccccc1N1CCN(C(=O)CCCn2c(=O)[nH]c3ccsc3c2=O)CC1,-,-,-,-[10 µM],-,-
Cc1occc1C(=O)N1CCN(C(=O)C2CCCO2)CC1 (stereo not drawn),-,-,-,-,-,-
O=C(CCCOc1ccc(Cl)cc1)N1CCCCCC1,?,?,-,-,-,-99.1
O=C(Nc1ccc(OC(F)F)c(Cl)c1)c1cccc(OC(F)F)c1,?,3.98µM,-,-,-,-
COc1ccc(C(=O)Nc2nc3ccccc3[nH]2)cc1OC,-,-,-,-[10 µM],-,-
O=C(c1cc(-c2cccnc2)nc2ccc(Br)cc12)N1CCC2(CC1)OCCO2,.,.,.,-[0.074 µM],.,.
Cc1ccc(-n2c(CNc3ccc(F)cc3)nnc2SCC(N)=O)cc1,-,22.4µM,-,-,-,-
Cc1ccccc1NS(=O)(=O)c1cc(S(C)(=O)=O)ccc1C,-,-,-,-[10 µM],.,-
O=C(c1cccs1)N1N=C(c2ccccc2)CC1c1ccccc1 (stereo not drawn),?,?,-,-[10 µM],-,-104.8
Cc1ccc(NC(=O)CSc2nc3ccccc3c3nc4ccccc4n23)cc1,-,-,-,-[10 µM],-,-107.5
CCC(C)(C)n1nnnc1CN1CCC(NC(=O)c2ccccc2C)CC1,-,-,-,-[10 µM],-,-100.0
COC(=O)C/C=C\[C@@H](C)[C@@H](/C=N\O[C@@H](C)CN1CCCc2nc(C)c(C)cc21)OC,.,.,.,-[10 µM],.,.
Cc1nc2cc(N)ccc2n1C1CCCCC1,-,-[9.22 µM],.,-[10 µM],.,.
CSC1=NC(C)N2C(SC)=NC(C)N12 (stereo not drawn),-,-[9.22 µM],.,-[10 µM],.,.
COc1cc(-c2noc(CCCC(=O)NCc3ccco3)n2)cc(OC)c1OC,-,-,-,-[10 µM],-,-100
CC(C)C(c1nnnn1Cc1ccc2c(c1)OCO2)N1CCN(c2ccccc2)CC1 (stereo not drawn),-,-,-,-,-,-

# Compound activity as filed in PubChem BioAssay.
